We go through 45 sequences from publication PMC7819943, “Rice protein-binding microarrays: a tool to detect cis-acting elements near promoter regions in rice”.

Whole data set: some 68,000 sequences, median “fluorescence intensity (a.u.)” near 9,100, cut for the highest 2% near 16,000. Shown is part of a subset that was picked to be rich in the highest values.

For the assay, the target named is OsWRKY34 (Oryza sativa, UniProt Q0JBA9 1-250). The assay can be described thus: protein-binding microarray (RPBM); PBS, 2% BSA, 51.3 ng/ul salmon testes DNA, 50 uM zinc acetate, 200 nM TF, 25 C, 1 h; high values mean tight binding. As to conditions: protein: recombinant; tags: N-terminal polyhistidine and DsRed monomer fusion (pET32a); label: CyDye5-dUTP incorporated in the synthesized complementary strand; 3' TTTTT single-stranded linker to array surface; dsDNA, one strand shown. A digest of the protocol: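 Binding signal is defined as the fluorescence intensity of each feature in arbitrary units, read on an Axon 4000B scanner. Transcription factors with N-terminal polyhistidine and DsRed fusions came from E. coli BL21-CodonPlus and were purified on Ni–NTA. They were incubated at 200 nM for 1 h at 25 °C on a custom Agilent array that had been made double-stranded with Cy5-dUTP, with 50 µM zinc acetate present, and the array was washed.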
Sequence of OsWRKY34 (Q0JBA9 entry or part of it): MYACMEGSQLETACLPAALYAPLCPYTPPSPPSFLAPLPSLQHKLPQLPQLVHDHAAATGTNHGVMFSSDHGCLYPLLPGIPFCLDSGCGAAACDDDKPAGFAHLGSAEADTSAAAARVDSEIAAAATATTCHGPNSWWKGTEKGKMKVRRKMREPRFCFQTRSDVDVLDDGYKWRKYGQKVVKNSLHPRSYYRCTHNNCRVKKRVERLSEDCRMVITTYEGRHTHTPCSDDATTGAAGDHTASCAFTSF
Turning to “TACTCCCTCCGTTTCAAATGACACCATTGACTTTTTAGCACGGAGTCACCTAGTGCAG”, the binding signal was 9430 fluorescence intensity (a.u.).
Turning to “CTCCGCCGCCACGCTCGCCCGCTGTTTGCTCCGTCCGCAGCGGAGTCACCTAGTGCAG”, the binding signal is 8350 fluorescence intensity (a.u.).
Then “GCTGCTCGGATTTGATTGATTGATTGATTGGCGGGTGGTCCGGAGTCACCTAGTGCAG”, with 8590 fluorescence intensity (a.u.); and “GGGGCGGAGATCTGGGAGGAGGAGGAGGAGGTGGTGGTGGCGGAGTCACCTAGTGCAG”, with 14500 fluorescence intensity (a.u.).
As to “TCGTTAACTTTTTAATAAACGTTTGACCTTTCGTCTTATTCGGAGTCACCTAGTGCAG”, the binding signal was 10200 fluorescence intensity (a.u.).
Then “CGTTGACTTTTTAAAATATATTTGACCGTTCGTCTTATTCCGGAGTCACCTAGTGCAG”, with 24100 fluorescence intensity (a.u.); and “TGTTTGACGCCGTTGACTTTTTAACACATGTTTGACCGTTCGGAGTCACCTAGTGCAG”, with 41700 fluorescence intensity (a.u.).
Then “CTTCCCTAAATGTTTAACGCCATTGACTTTTTTAAACATGCGGAGTCACCTAGTGCAG”, with 12900 fluorescence intensity (a.u.).
Take “TCTCCAGCTTTTTTCTGTTCCTCTGGTCTTGATTCTTGAACGGAGTCACCTAGTGCAG”: the binding signal is 18200 fluorescence intensity (a.u.).
“CGCGGGTGGTCTGGTCTCTCTCTCGTATCGTATCGTATCACGGAGTCACCTAGTGCAG”: the binding signal is 16700 fluorescence intensity (a.u.).
The same measure for “CACCGTGTCGCTCTCTCTCGTCGTCTCCGCCTCCGGCTTCCGGAGTCACCTAGTGCAG”: 19600 fluorescence intensity (a.u.).
In the case of “TCGCTAGGAGTGGTGGTGGTGGTGGGAGGAGGAGGCGATGCGGAGTCACCTAGTGCAG”, the binding signal was 13000 fluorescence intensity (a.u.).
Regarding “GGTGGGCCGGGCTTTGCTTTTGCTTTAAACATTTGCGTGGCGGAGTCACCTAGTGCAG”, the binding signal was 8680 fluorescence intensity (a.u.).
Then “CTTTCCGTCGCGTCTCGTCTTCTCATGGTTGCAACTCTCCCGGAGTCACCTAGTGCAG”, with 18100 fluorescence intensity (a.u.); and “AATTTTTTTCCTCTCCTGTTTTGTGCCCTTGATATTATGTCGGAGTCACCTAGTGCAG”, with 13400 fluorescence intensity (a.u.); and “CTAGTTGTGTTTGTTAATTTCTTTCTATACATGGGTTACCCGGAGTCACCTAGTGCAG”, with 11700 fluorescence intensity (a.u.).
Then “GGTTTGTTCGTGTCTTTTGTGGTGATTGCATTTGATTGGGCGGAGTCACCTAGTGCAG”, with 9920 fluorescence intensity (a.u.).
Turning to “TTCACTATTGGGTGTTTTTGTCTCGATTCACCTTCATCGTCGGAGTCACCTAGTGCAG”, the binding signal was 8840 fluorescence intensity (a.u.).
The same measure for “ACTATCTTAGCCATTCCAACGCCGTCTTTCCTCGGTCCTCCGGAGTCACCTAGTGCAG”: 12500 fluorescence intensity (a.u.); for “GTGTGTGCATGCTGATAGCTTGGTCTCTTGAGGATAATTGCGGAGTCACCTAGTGCAG”: 9730 fluorescence intensity (a.u.).
For the sequence “GGAGGAGGTGGCGGCGGAGGGGTTGGTGGTGGAGGTGGTCCGGAGTCACCTAGTGCAG”, the binding signal is 20800 fluorescence intensity (a.u.).
Take “GGCGTTGGTCACCTCCCGTGAGTCGTCCTCTATTCCTCTTCGGAGTCACCTAGTGCAG”: the binding signal is 11100 fluorescence intensity (a.u.).
Then “CCCCAATGAATCATAGGCTCAACCTGCTCCTGCTGCAACACGGAGTCACCTAGTGCAG”, with 8040 fluorescence intensity (a.u.).
“TACTATTTTTTTCTATAACTATTTATGTCACATGTAAATACGGAGTCACCTAGTGCAG”: the binding signal is 8300 fluorescence intensity (a.u.).
The same measure for “GGGGTATGAAATGTTTTTTTTTTCCTTTACGTTTCTTTTTCGGAGTCACCTAGTGCAG”: 15400 fluorescence intensity (a.u.); for “TTAATTTTTTTCTCATTTGTGCGTCCTATGGTCAAGCGTCCGGAGTCACCTAGTGCAG”: 8490 fluorescence intensity (a.u.); for “AGGAGGGGAGGCGCGGCGGAGGAGAAGAGGTGGGGATGGACGGAGTCACCTAGTGCAG”: 10000 fluorescence intensity (a.u.).
On to “TCCACCATTGACCAATGCCACGTCCTGCCAAATCCTCCTCCGGAGTCACCTAGTGCAG”, for which the binding signal was 10700 fluorescence intensity (a.u.).
As to “GGAGTGTGGCGGAGCGGGAGTTCGCGGGCGGACGGCGGGGCGGAGTCACCTAGTGCAG”, the binding signal is 11700 fluorescence intensity (a.u.).
Consider “CATGCCAGGTGTTGGGCCTCATCGTCGGCCGCTTAGTATCCGGAGTCACCTAGTGCAG”, for which the binding signal was 8380 fluorescence intensity (a.u.).
The same measure for “TTGGGGTTCGTGGGGTCGAGAGGAAGGTGCGTGATCATACCGGAGTCACCTAGTGCAG”: 11500 fluorescence intensity (a.u.); for “ATTTCTTGGAGACCGTTGACTCCTCTCTCTCTATTTCCATCGGAGTCACCTAGTGCAG”: 12400 fluorescence intensity (a.u.); for “CTCCACTGCTCTGATGCTCTCTCTCTCTCTCTCTTCACGCCGGAGTCACCTAGTGCAG”: 10800 fluorescence intensity (a.u.).
Then “TCTTCACATGCTATTTTGTGTTATTCTTGCCTATAAATGACGGAGTCACCTAGTGCAG”, with 8310 fluorescence intensity (a.u.); and “AGCGTTGACCATACTTAAATCACAGTTTTCTTTTCTTTTTCGGAGTCACCTAGTGCAG”, with 21800 fluorescence intensity (a.u.); and “TTTCTTAGCTATGTCCTAATTTATTACTGTGCATGTTTCTCGGAGTCACCTAGTGCAG”, with 10900 fluorescence intensity (a.u.).
For the sequence “TGCTCGGACCATTCCCCGCCCACCATCGCTGCACACTTTTCGGAGTCACCTAGTGCAG”, the binding signal is 17200 fluorescence intensity (a.u.).
Then “ATGATGCCGTTGACTTTTTGAACAACGTTTGACTATTCGTCGGAGTCACCTAGTGCAG”, with 32600 fluorescence intensity (a.u.); and “TCAGTCATCGTAAATTATTGTGATTTTTTAGGGAGGGGTGCGGAGTCACCTAGTGCAG”, with 9130 fluorescence intensity (a.u.); and “GAACTTATTTTACTGCAATTGTTTGCATCACTTATTCTAACGGAGTCACCTAGTGCAG”, with 9570 fluorescence intensity (a.u.).
In the case of “ACCGAAAGTTCAATTTGGTCCTTTACATTTTATTTTGTCCCGGAGTCACCTAGTGCAG”, the binding signal was 8240 fluorescence intensity (a.u.).
In the case of “GCTCCAGATCTGTGGGTGTCTTTGGGTGAGTGGGCAAATACGGAGTCACCTAGTGCAG”, the binding signal was 11200 fluorescence intensity (a.u.).
On to “CTCGTCACTCGTCTCGTCTCGCACAGTCGCAGCTGCTGCGCGGAGTCACCTAGTGCAG”, for which the binding signal is 8390 fluorescence intensity (a.u.).
Then “ACTTCTTGCTGATCTTCTTGGACTGCTTTTGCACCTTCTTCGGAGTCACCTAGTGCAG”, with 9360 fluorescence intensity (a.u.).
Then “AGTCTGAGCCACCTTTCATTACCCATCCAAGATTCGGTTTCGGAGTCACCTAGTGCAG”, with 8900 fluorescence intensity (a.u.).
